Source: PubChem BioAssay (several laboratories)
Mcl1-Noxa inh – Mcl-1/Noxa binding inhibitors, primary screen, biochemical, TR-FRET, 1536-well; TR-FRET Mcl-1/Noxa peptide binding, 2 h; actives 1.5% (n = 220,000); AID 1022, 2008; inhibition, % at 21.7 µM; Induced myeloid leukemia cell differentiation protein Mcl-1 (Homo sapiens), Q07820;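 active = compounds that cut the protein-peptide binding signal by more than 50% relative to plate controls in a single-dose test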;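 note: His-tagged Mcl-1 with rhodamine Noxa BH3 peptide and terbium anti-His antibody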
Target sequence (Q07820 whole entry, looked up): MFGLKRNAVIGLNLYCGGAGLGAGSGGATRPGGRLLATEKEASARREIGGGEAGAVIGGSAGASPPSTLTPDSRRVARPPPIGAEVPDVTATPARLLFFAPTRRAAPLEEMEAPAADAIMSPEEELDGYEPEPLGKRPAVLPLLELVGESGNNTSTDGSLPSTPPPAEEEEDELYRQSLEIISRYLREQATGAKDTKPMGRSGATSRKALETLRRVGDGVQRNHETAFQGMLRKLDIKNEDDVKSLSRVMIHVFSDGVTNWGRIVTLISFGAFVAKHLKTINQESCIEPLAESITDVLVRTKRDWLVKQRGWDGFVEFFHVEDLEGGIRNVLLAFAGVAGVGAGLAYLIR
Mcl1-Bid inh – Mcl-1/Bid binding inhibitors, primary screen, biochemical, TR-FRET, 1536-well; actives 0.97% (n = 220,000); AID 1021, 2008; TR-FRET Mcl-1/Bid-Dy647 peptide binding; Induced myeloid leukemia cell differentiation protein Mcl-1 (Homo sapiens), Q07820; inhibition, % at 21.7 µM;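 active = compounds that cut the binding signal by more than half at the single screening dose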;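 note: His-tagged Mcl-1 with europium anti-His antibody binding Bid BH3 peptide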
MCL1-BIM inh – inhibitors of MCL1 binding to BIM-BH3, primary screen, biochemical, fluorescence polarization. Induced myeloid leukemia cell differentiation protein Mcl-1 (Homo sapiens), Q07820. GST-MCL1 / FITC-Bim-BH3 fluorescence polarization. inhibition, % at 10.9 µM. actives 0.68% (n = 320,000). AID 2057, 2009;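 active = inhibition above the mean inhibition of all tested compounds plus 3 SD, set per campaign, cut at about 40% in these data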;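 note: higher means more loss of mP so more displacement of Bim peptide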
Mcl-1 Bim block – inhibitors of Bim peptide binding to Mcl-1, primary screen, biochemical, bead-based flow cytometry, multiplex. Induced myeloid leukemia cell differentiation protein Mcl-1 (Homo sapiens), Q07820. Bim peptide-Mcl-1 binding. inhibition, % at 10 µM. actives 0.1% (n = 190,000). AID 1009, 2008; in the data active = inhibition above about 40%
GLD-1 RNA inh – GLD-1/TGE RNA complex disruptors, primary screen, biochemical, fluorescence polarization; actives 0.44% (n = 320,000); AID 2280, 2010; purified GLD-1 + fluorescein TGE RNA; inhibition, % at 5.96 µM;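 active = percent inhibition above a per-plate cutoff, the plate mean of test compounds plus 3 SD, cut at about 30% in these data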
BCLXL inh – inhibitors of human Bcl-xL, primary screen, biochemical, fluorescence polarization, HTS | GST-Bcl-xL / FITC-Bim BH3 peptide fluorescence polarization | AID 2129, 2009 | actives 0.7% (n = 320,000) | Bcl-2-like protein 1 (Homo sapiens), Q07817 | inhibition, % at 10.9 µM;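 active = inhibition above the mean of all tested compounds plus 3 SD, cutoff set per campaign, cut at about 30% in these data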;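 note: inhibitors lower millipolarization by displacing the labeled peptide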
Target sequence (Q07817 whole entry, looked up): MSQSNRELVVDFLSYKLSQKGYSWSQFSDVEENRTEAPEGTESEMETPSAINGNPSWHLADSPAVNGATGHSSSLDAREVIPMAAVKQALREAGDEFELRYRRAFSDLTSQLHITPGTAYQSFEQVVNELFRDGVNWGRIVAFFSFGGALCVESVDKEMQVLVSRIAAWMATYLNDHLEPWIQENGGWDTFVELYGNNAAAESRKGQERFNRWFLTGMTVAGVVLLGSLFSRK
Large screens that a line does not name were inactive. Hits are enriched below; roughly 2.3% of the tested compounds scored in any of these assays.

O=C(O)c1ccccc1C(=O)Nc1ccc(-n2nc(C(F)(F)F)cc2C(F)(F)F)cc1	none (no result: Mcl-1 Bim block)
Nc1c(C(=O)OCC(=O)NCc2ccccc2)[nH]c(=O)[nH]c1=O	none (no result: Mcl-1 Bim block)
O=C(CN1C(=O)c2ccccc2C1=O)N1CCCCC1	Mcl1-Bid inh 99
O=C(Nc1ccccc1N1CCCCC1)C1CCN(S(=O)(=O)c2ccccc2C(F)(F)F)CC1	none (no result: Mcl1-Noxa inh, Mcl1-Bid inh, Mcl-1 Bim block)
CC(=O)Nc1nc2cc3c(cc2s1)OCO3	none
CCOC(=O)c1sc2nc(C(C)C)c3c(c2c1N)CCC3	none
Cc1cccc(NC(=O)CCC2CCN(Cc3nccs3)CC2)c1	none (no result: Mcl1-Noxa inh, Mcl1-Bid inh, Mcl-1 Bim block)
CCOc1cnn(Cc2ccccc2)c(=O)c1SCc1ccccc1	Mcl1-Noxa inh 70
COc1ccc(-c2csc(NC(=S)NC(=O)/C=C/c3ccco3)n2)cc1Br	Mcl1-Noxa inh 66 (no result: Mcl-1 Bim block)
COc1ccc(C2C(C#N)=C(C)NC3=C2S(=O)(=O)c2ccccc23)cc1 (centres undefined)	Mcl-1 Bim block 48
Cc1c(NC(=O)COC(=O)C2=COCCO2)cccc1[N+](=O)[O-]	none (no result: Mcl1-Noxa inh, Mcl1-Bid inh, Mcl-1 Bim block)
CCOC(=O)/C=C(\C)Sc1cc(O)c2ccccc2c1O	Mcl1-Noxa inh 87.8 (no result: MCL1-BIM inh, Mcl-1 Bim block, GLD-1 RNA inh, BCLXL inh)
O=C(C[n+]1cc(Br)cc(Br)c1)c1ccc(Cl)cc1	none (no result: Mcl1-Noxa inh, Mcl1-Bid inh, Mcl-1 Bim block)
CCN(C(=O)CN1CCN(C)CC1)c1cccc2ccccc12	Mcl1-Bid inh 56
CC(C)c1ccc(S(=O)(=O)/N=C2/C=CC(=O)c3ccccc32)cc1	Mcl1-Noxa inh 78 (no result: MCL1-BIM inh, GLD-1 RNA inh, BCLXL inh)
Nc1nc2ncc(C(=O)c3cc(Cl)cc(Cl)c3O)cc2s1	BCLXL inh 32 (no result: Mcl-1 Bim block)
CC1C(=O)NN=C1C(=O)N/N=C\c1ccc(O)cc1O (centres undefined)	Mcl1-Noxa inh 74.4
COc1ccc(N2CCN(C(CNC(=O)c3cccc(Cl)c3)c3cccnc3)CC2)cc1 (centres undefined)	none
COc1ccc(/C=N/Nc2ncnc3c2[nH]c2ccccc23)c(OC)c1OC	Mcl1-Noxa inh 55
COc1ccc(-n2c(O)c(/C=N/NS(=O)(=O)c3ccc(C)cc3)c3ccccc3c2=O)cc1OC	BCLXL inh 48
CC(C)N1C(=O)/C(=C/c2nc3ccccc3c(=O)n2-c2ccccc2)c2ccccc21	Mcl1-Noxa inh 55, Mcl1-Bid inh 78
Cc1cccc(Nc2nnc(SC/C(O)=C(\C#N)c3nc4ccccc4[nH]3)s2)c1	Mcl1-Noxa inh 51.5
CC(C)c1ccc(S(=O)(=O)N(C)C2(C)CCS(=O)(=O)C2)cc1 (centres undefined)	none (no result: Mcl1-Noxa inh, Mcl1-Bid inh, Mcl-1 Bim block)
CC(C)N1C(=S)SC(C)(C)C1n1oc(=O)n(-c2cccc(Cl)c2)c1=O (centres undefined)	BCLXL inh 129
CCc1cc(C(=O)N=Nc2c(O)[nH]c3ccc([N+](=O)[O-])cc23)c2ccccc2n1	Mcl1-Noxa inh 92
COc1cc(CCC(=O)OCC(=O)Nc2ccc(F)c(F)c2)cc(OC)c1OC	none (no result: Mcl1-Noxa inh, Mcl1-Bid inh, Mcl-1 Bim block)
O=C(CCS(=O)(=O)c1ccc(Br)s1)NC1CCCCCC1	Mcl1-Bid inh 78
O=C1NC(=O)/C(=C/c2cccc3ccccc23)S1	none (no result: Mcl1-Noxa inh, Mcl1-Bid inh, Mcl-1 Bim block)
CC1CCCCC1NC(=O)CC1Oc2ccccc2NC1=O (centres undefined)	Mcl1-Bid inh 52 (no result: Mcl-1 Bim block)
COc1ccc(CCNC(=O)C(=O)NCC2OCCN2S(=O)(=O)c2ccc(F)cc2)cc1 (centres undefined)	none (no result: Mcl1-Noxa inh, Mcl1-Bid inh, Mcl-1 Bim block)
CCC1CCCCN1CCCNC(=O)Cn1cc2c(n1)-c1c(oc(C(=O)N3CCCC3)c1C)CC2 (centres undefined)	none (no result: Mcl1-Noxa inh, Mcl1-Bid inh, Mcl-1 Bim block)
C=CCNc1ncnc2c1[nH]c1ccc(C)cc12	none
CCc1cccc(NC(=O)CN(C)C2=NS(=O)(=O)c3ccccc32)c1	none (no result: Mcl1-Noxa inh, Mcl1-Bid inh, Mcl-1 Bim block)
Cc1cc(C(=O)CN2CCN(CC(=O)Nc3cccc(F)c3)CC2)c(C)n1C1CC1	none (no result: Mcl1-Noxa inh, Mcl1-Bid inh, Mcl-1 Bim block)
CCn1nc(C)c(CN2CCN(Cc3ccsc3)C(CCO)C2)c1C (centres undefined)	none
O=C(c1cccc(C(=O)N2CCN(c3ccccc3F)CC2)c1)N1CCN(c2ccccc2F)CC1	none
Cc1cc(-c2nn(C)c(=O)c3ccccc23)ccc1CNC(=O)NC1CCCCC1	none
COc1ccc(-c2cc(N)n(S(=O)(=O)c3ccc(C)cc3)n2)c(OC)c1	BCLXL inh 47.6
Cc1ccc(-c2nc(Nc3ccc(N4CCOCC4)cc3)c3ccccc3n2)cc1	Mcl1-Noxa inh 64 (no result: Mcl-1 Bim block)
CCOC(=O)c1c(C)oc2c1c1c(c3ccccc32)OCN(Cc2cccnc2)C1	Mcl1-Noxa inh 71 (no result: MCL1-BIM inh, GLD-1 RNA inh, BCLXL inh)
Cc1ccc(S(=O)(=O)NC(C(=O)Oc2ccc3ccc(=O)oc3c2)c2ccccc2)cc1 (centres undefined)	none
Cc1cc(/C=c2\sc3nc4ccccc4n3c2=O)c(C)n1-c1ccc(C(=O)O)cc1	Mcl1-Noxa inh 65 (no result: MCL1-BIM inh, GLD-1 RNA inh, BCLXL inh)
Cc1ccccc1-c1nnc(CN2CCC(C)CC2)o1	GLD-1 RNA inh 37 (no result: Mcl1-Noxa inh, Mcl1-Bid inh, Mcl-1 Bim block)
C#CC[N+](C)(C)CCN1C(=O)C2C(c3ccccc3)C=CC(c3ccccc3)C2C1=O (centres undefined)	none
Nc1ccn(CC(=O)NCCNc2ccc([N+](=O)[O-])cn2)c(=O)n1	none (no result: Mcl1-Noxa inh, Mcl1-Bid inh, Mcl-1 Bim block)
COc1ccc(Cl)cc1NC(=S)N(CCN1CCOCC1)C1CCN(C(C)=O)CC1	none
CSc1nc(SCC(N)=O)c2c3c(sc2n1)CN(C)CC3	none
CCCC1C2CN(C(C)C)CC=C2C(C#N)=C(N)C1(C#N)C#N (centres undefined)	MCL1-BIM inh 180.2, GLD-1 RNA inh 131.7, BCLXL inh 161.3
Cc1sc2ncn(CC(=O)N3CCN(c4ccccc4F)CC3)c(=O)c2c1S(=O)(=O)N1CCOCC1	none (no result: Mcl1-Noxa inh, Mcl1-Bid inh, Mcl-1 Bim block)
COc1ccc(-n2c(=O)cc(N3CCOCC3)[nH]c2=O)cc1	Mcl1-Bid inh 92
O=C(O)c1cccc2c1C(=O)c1cc(Br)ccc1S2(=O)=O	none (no result: Mcl1-Noxa inh, Mcl1-Bid inh, Mcl-1 Bim block)
Cc1ccc(OCC(=O)NNC(=O)c2ccccc2OCc2c(C)noc2C)cc1	none (no result: Mcl1-Noxa inh, Mcl1-Bid inh, Mcl-1 Bim block)
Nc1ccc(Nc2nc(-c3cc4ccccc4oc3=O)cs2)cc1	Mcl1-Noxa inh 59
COCC(C)N1C(=O)Cc2c1nc(N)c1c(N)nc(N3CCN(c4ccccc4F)CC3)c(C#N)c21 (centres undefined)	none
Cc1c(/C=N/Nc2ccc(F)cc2)c(O)n(C)c(=O)c1C#N	Mcl1-Noxa inh 60
Nc1nn2cc(-c3ccc(Br)cc3)nc2c2ccccc12	none (no result: Mcl-1 Bim block)
CCOC(=O)c1c(C)oc2c1c1c(c3ccccc32)OCN(CCCC(=O)O)C1	Mcl1-Noxa inh 53 (no result: Mcl-1 Bim block)
CC1CCCN(CCCNC(=O)C2CCCN(c3ncnc4c3nc3n4CCCCC3)C2)C1 (centres undefined)	none (no result: Mcl1-Noxa inh, Mcl1-Bid inh, Mcl-1 Bim block)
CCCN1CCC(NC(=S)Nc2ccc(C(=O)OCC)cc2)CC1	Mcl1-Bid inh 84
